ELG1 DNA repair – qHTS screen for small molecules that inhibit ELG1-dependent DNA repair in human embryonic kidney (HEK293T) cells expressing luciferase-tagged ELG1; Potency, µM (doses to about 46.1 µM), hits mostly inhibitors; hit rate 2.3% among 330,000; AID 504467, 2011; HEK293T ELG1-luciferase reporter, luminescence, 16 h; DNA damage induced by 5-fluorouridine; also: nearly all actives have a fitted effect of over 55% in size
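HEK293T cells expressing luciferase-tagged ELG1 (2,000/well) received 5-Fluorouridine plus compound or DMSO for 16 hr at 37 °C. Luciferase was read by ONE-Glo luminescence after 30 min at room temperature.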
KB-3-1 cytotox – qHTS assay for MDR1-selective chemotherapeutics: Primary screen using the parental adenocarcinoma cell KB-3-1. KB-3-1 viability, CellTiter-Glo ATP luminescence, 72 h. Potency, µM (doses to about 46.1 µM), actives largely listed as cytotoxic. hit rate 1.4% among 400,000; also: nearly all actives have a fitted effect of over 60% in size
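KB-3-1 parental drug-naive adenocarcinoma cells in DMEM/10% FBS, incubated 72 h at 37 C with pin-transferred compounds across a concentration series. Viability by CellTiter-Glo luminescence; concentration-response curves fitted after normalization.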
MCF10A rereplic – A quantitative high throughput screen for small molecules that induce DNA re-replication in MCF 10a normal breast cells. MCF 10A DNA re-replication, Hoechst nuclear intensity, 48 h. Potency, µM (top dose mostly 46.1 µM), most hits filed as activators. hit rate 2.9% among 350,000. AID 624296, 2012; also: nearly all actives have a fitted effect of over 50% in size
KB-V1 cytotox – qHTS assay for MDR1-selective chemotherapeutics: Primary screen using the drug-selected MDR subline cells KB-V1 | hit rate 3.4% among 400,000 | KB-V1 MDR cells viability, CellTiter-Glo, 72 h | Potency, µM (doses to about 46.1 µM), usual class: cytotoxic | AID 1347076, 2019; also: nearly all actives have a fitted effect of over 60% in size
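Luminescent ATP read-out (CellTiter-Glo, 10 min) measures survival of drug-selected KB-V1 MDR cells after 72 h, 37 degrees C compound exposure. Medium: phenol-red-free DMEM, 10% FBS. Values from fitted concentration-response curves.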
SW480 rereplic – A quantitative high throughput screen for small molecules that induce DNA re-replication in SW480 colon adenocarcinoma cells. hit rate 1.8% among 340,000. Potency, µM (doses to about 46.1 µM), usual class: activators. AID 624297, 2012. SW480 DNA re-replication, Hoechst DNA content imaging, 48 h; also: nearly all actives have a fitted effect of over 55% in size
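Hoechst fluorescence of nuclei (405 nm excitation, 500-530 nm emission) measured by plate-scanning imager after 48 hr compound exposure at 37 C; re-replication scored as increased number of nuclei with elevated intensity.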
ELG1 FLuc counter – qHTS screen for small molecules that inhibit ELG1-dependent DNA repair: Hit Confirmation in Cell-Based Luciferin Assay; shares compounds with ELG1 DNA repair; cell-free firefly luciferase luminescence counter-screen, ViewLux; Potency, µM (doses to about 46.1 µM), actives largely listed as inhibitors; hit rate 3% among 350; AID 624247, 2012
ELG1-Luc inh – HTS assay for small molecules that inhibit ELG1-dependent DNA repair in human embryonic kidney (HEK293T) cells expressing luciferase-tagged ELG1: Hit Confirmation. HEK293T ELG1-luciferase levels, luminescence; cells co-treated with 5-fluorouridine. AID 624248, 2012. hit rate 68% among 670. Potency, µM (series often up to 46.1 µM), most hits filed as inhibitors. shares compounds with ELG1 DNA repair; also: nearly all actives have a fitted effect of over 55% in size
ELG1 MMS Luc – MMS-stimulated human ELG1 repair inhibition, confirmed; shares compounds with ELG1 DNA repair; HEK293T luciferase-tagged ELG1 level, MMS stimulated; Potency, µM (doses to about 46.1 µM), hits mostly inhibitors; hit rate 53% among 670; AID 624249; also: nearly all actives have a fitted effect of over 60% in size
ELG1 5FU viab – qHTS screen for small molecules that inhibit ELG1-dependent DNA repair: Hit Confirmation with 5FU Viability | shares compounds with ELG1 DNA repair | cell viability with 5-FU, ELG1-dependent repair | 670 tested, under 10 active | Potency, µM (highest dose often 46.1 µM), usual class: cytotoxic;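 also: ELG1-luc HEK293T cells cotreated with 5-fluorouridine at 10 µM final; viability measured 16 h after compound addition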
ELG1 MMS viab – qHTS screen for small molecules that inhibit ELG1-dependent DNA repair: Hit Confirmation with MMS Viability | Cell viability with MMS, ELG1-dependent DNA repair | hit rate 33% among 670 | Potency, µM (doses to about 46.1 µM), usual class: cytotoxic | shares compounds with ELG1 DNA repair;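 also: ELG1-luc HEK293T cells co-treated with 10 µM MMS; viability read 16 h after compound addition; nearly all actives have a fitted effect of over 60% in size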
Cell viab unstim – qHTS screen for small molecules that inhibit ELG1-dependent DNA repair: Hit Confirmation with Unstimulated Viability Assay; shares compounds with ELG1 DNA repair; hit rate 8% among 900; Potency, µM (highest dose often 45.9 µM), most hits filed as cytotoxic; cell viability counter-screen, unstimulated, luminescence;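 also: compound exposure lasted 16 hours before reading; nearly all actives have a fitted effect of over 55% in size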
FLuc biochem – qHTS screen for small molecules that inhibit ELG1-dependent DNA repair: Hit Confirmation in Biochemical Luciferin Assay; hit rate 10% among 350; shares compounds with ELG1 DNA repair; Potency, µM (series often up to 57.5 µM), hits mostly inhibitors; AID 624253, 2012; purified firefly luciferase, luminescence counter-screen
A number is an active result; - = inactive; ? = inconclusive; . = no result shown; [ ] = dose if it differs, or a comment. Only some compounds are listed: those with a hit (about 8.1% of all), similar ones and a draw of the others. Calls follow the shape of the dose curve; as a rule, active = well fitted curve in the direction sought with a large enough effect; inconclusive = small, poorly fitted or top-dose-only effect, or another doubt; inactive = no such curve, though single readings can be large; an effect the other way counts as inactive or inconclusive.

SMILES	ELG1 DNA repair	KB-3-1 cytotox	MCF10A rereplic	KB-V1 cytotox	SW480 rereplic	ELG1-Luc inh	ELG1 MMS Luc	ELG1 5FU viab	ELG1 MMS viab	Cell viab unstim	others
CC(=O)Nc1cccc(-c2cnc(N)c(C(=O)c3cccnc3)n2)c1	0.46µM	?	?	-	-	0.79µM	2.8µM	-	?	?	ELG1 FLuc counter=?;FLuc biochem=-
COc1ccc(-c2nnc3ccc(SCC(=O)Nc4nc5ccc(C)cc5s4)nn23)cc1OC	?	-	-	-	-	0.315µM	-	?	-	28.1µM	ELG1 FLuc counter=-;FLuc biochem=-
O=C(Nc1ccccc1-c1nc2ccccc2[nH]1)c1ccc(N2C(=O)CCC2=O)cc1	1.83µM	-	?	-	-	0.705µM	?	?	-	-
CCOC(=O)Cc1csc(NC(=O)c2ccc(S(=O)(=O)N3CCOCC3)cc2)n1	-	-	-	?	-	.	.	.	.	.
O=C(C1=C[C@H](c2ccc(Br)cc2)C[C@H](OCc2ccc(CO)cc2)O1)N1CCN(Cc2ccc3c(c2)OCO3)CC1	9.2µM	?	?	?	-	7.9µM	?	?	-	?	ELG1 FLuc counter=?;FLuc biochem=-
CCOP(=O)(OCC)c1nc(-c2ccccc2Cl)oc1N1CCOCC1	-	-	?	?	-	.	.	.	.	.
Cc1ccc(Nc2nc(C)cc(C)c2C(N)=O)c(C)c1	-	-	-	-	-	.	.	.	.	.
Cc1cc(=O)oc2cc(NC(=O)c3ccc(OC(F)F)cc3)ccc12	?	-	-	-	?	.	.	.	.	-
OCCN1CCN(CCSc2ccccc2)CC1	-	-	?	-	?	.	.	.	.	.
CCCC(C(=O)NCc1ccco1)N(C(=O)CNS(=O)(=O)c1ccccc1)c1ccc(OC)cc1 (configuration not stated)	-	-	-	-	-[1.84 µM]	.	.	.	.	.
COc1ccc(C2C(C(=O)Nc3ccccc3OC)=C(C)Nc3ncnn32)cc1 (configuration not stated)	-	-	-	-	-	.	.	.	.	.
Cn1cccc1C(=O)Nc1ccc(N2CCOCC2)cc1	?	-	-	-	-	.	.	.	.	-
O=C(NOCc1ccccc1)c1ccccc1	?	-	-	-	-	.	.	.	.	-
COc1ccc(C(=O)Nc2nc(-c3ccccn3)cs2)cc1S(=O)(=O)N1CCOCC1	4.1µM	-	-	-	-	13µM	22µM	-	28µM	?
COc1ccc(Nc2nc(-c3ccncc3)nc3ccccc23)cc1	2.91µM	-	?	?	18.4µM	5µM	?	?	-	?	ELG1 FLuc counter=-;FLuc biochem=-
CCC(CO)Oc1cc(NCc2ccccc2O)c2ncn(C(C)C)c2c1 (configuration not stated)	2.3µM	-	-	-	-	8.9µM	4.4µM	-	4.4µM	?
Cc1ccc(-c2cn3cccc(C)c3n2)cc1NS(=O)(=O)c1ccccc1	.	-	.	-	.	.	.	.	.	.
O=C(Nc1ccc(N2CCN(C(=O)c3ccco3)CC2)c(Cl)c1)c1cccs1	4.11µM	?	?	23.1µM	-	3.97µM	12.5µM	?	28.1µM	25µM
Cc1cccc(C)c1NC(=O)c1cc(S(=O)(=O)N2CCCc3ccccc32)ccc1F	.	-	.	-	.	.	.	.	.	.
COCCN1Cc2cccc(C(=O)Nc3ccc(C)cc3C)c2C1=O	.	-	.	-	.	.	.	.	.	.
COc1cccc(CNC(=O)C2CCCN(c3nn4c(=O)cc(C)nc4s3)C2)c1 (configuration not stated)	?	-	-	-	-	.	.	.	.	-	ELG1 FLuc counter=-;FLuc biochem=-
CCN(CC)C(=O)c1ccc2c3c(cccc13)C(=O)N(CCc1ccc(OC)c(OC)c1)C2=O	4.6µM	?	?	7.3µM	-	11µM	10µM	?	22µM	25µM
CCn1c(=O)n(CC)c2cc(S(=O)(=O)N3CCCCC3)c(C)cc21	?	-	-	?	-	.	.	.	.	-	ELG1 FLuc counter=-;FLuc biochem=-
CN(c1ncnc(N)c1[N+](=O)[O-])C1CCCCC1	1.8µM	-	-	-	-	3.1µM	13µM	-	-	?
O=C(CN1CCOCC1)N1CCN(c2nnc(-c3ccccc3)c3ccccc23)CC1	-	-	-	-	-	.	.	.	.	.
SMILES	ELG1 DNA repair	KB-3-1 cytotox	MCF10A rereplic	KB-V1 cytotox	SW480 rereplic	ELG1-Luc inh	ELG1 MMS Luc	ELG1 5FU viab	ELG1 MMS viab	Cell viab unstim	others
Cc1ccc(C(=O)NN=CC(=O)c2ccccc2)c(C)c1	?	-	-	-	-	.	.	.	.	-
COCCNC(=O)Cn1cc(S(=O)(=O)N2CCN(c3ccccc3F)CC2)c2ccccc2c1=O	-	-	-	-	-	.	.	.	.	.
Cc1ccc(-c2cc(C(=O)N/N=C/c3ccc([N+](=O)[O-])o3)c3ccccc3n2)o1	-	-	?	?	?	.	.	.	.	.
O=[N+]([O-])c1ccc(-c2csc(COc3ccccc3)n2)cc1	.	-	.	-	.	.	.	.	.	.
Cc1ccc(-c2csc(=Nc3cccnc3)n2CCCn2ccnc2)cc1C	2.9µM	16µM	?	7.3µM	-	4µM	6.3µM	-	10µM	22µM	ELG1 FLuc counter=?;FLuc biochem=-
CCCCP(=O)(CCCC)c1ccccc1C(=O)O	-	-	-	-	-	.	.	.	.	.
CC(=O)c1ccc(N2CCN(C(=O)c3c(-c4ccccc4Cl)noc3C)CC2)cc1	-	.	-	.	-	.	.	.	.	.
COc1ccc2ncn(-c3ccccc3)c2c1	2.31µM	-	-	?	-	?	?	-	?	-

Assay outcomes from PubChem BioAssay.
